Results published in PubChem BioAssay (NCATS).
Records with an inconclusive call do not appear. The source made the active and inactive calls. The call rests on the fitted dose curve; in most records, active means well fitted inhibition curve with a large enough effect; inconclusive means small, poorly fitted or top-dose-only effect; inactive means flat fitted curve, though single readings scatter.

Test system: not listed separately
Assay: qHTS profiling for inhibitors of Plasmodium falciparum proliferation (AID 504749);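 further: 0% = DMSO vehicle and full inhibition = artemisinin control; nearly all actives have a fitted effect of over 60% in size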
Details: P. falciparum in erythrocytes, SYBR Green DNA, 72 h; at 28.7 µM (top of the series); parasite line B
Outline: (§1)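 Quantitative HTS: compounds pinned into medium, infected erythrocytes added (0.3% parasitemia, 2.5% hematocrit), 72 h culture at 37 C under 5% CO2. Saponin/Triton lysis with SYBR Green I, overnight RT, then fluorescence read.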

Row | Compound | activity, negative = inhibition
1 | Cc1cccc(C)c1NC(=O)CC12CCCN1CCC2 | 0.226% (inactive)
2 | Cc1ccsc1C(=CCCN1CCC[C@@H](C(=O)O)C1)c1sccc1C | 3.18% (inactive)
3 | COC(=O)c1ccc(O)cc1 | 9.44% (inactive)
4 | COc1ccc(O)cc1 | -15.4% (inactive)
5 | c1ccc2[nH]ccc2c1 | 19.4% (inactive)
6 | CCN1CC(CCN2CCOCC2)C(c2ccccc2)(c2ccccc2)C1=O (stereo not drawn) | -5.11% (inactive)
7 | CCN(CC)C(=O)c1cccc(C)c1 | 6.22% (inactive)
8 | FC(F)(F)C(Cl)Br (stereo not drawn) | 10.7% (inactive)
9 | CN(C(=O)c1c(O)c2ccccc2n(C)c1=O)c1ccccc1 | 2.94% (inactive)
10 | CC(=O)OCC(COC(C)=O)OC(C)=O | 8.38% (inactive)
11 | CC(CN(C)C)C(C)(O)Cc1ccc(Cl)cc1 (stereo not drawn) | 10.7% (inactive)
12 | OC[C@@H](O)[C@@H](O)[C@H](O)[C@H](O)CO | 7.16% (inactive)
13 | O=C(CCBr)N1CCN(C(=O)CCBr)CC1 | -0.0848% (inactive)
14 | CC(=O)Nc1ccc(C(=O)O)cc1 | 3.26% (inactive)
15 | C=CCNC(N)=S | -1.15% (inactive)
16 | O[C@@H]1CO[C@H]2[C@@H]1OC[C@@H]2O | 1.12% (inactive)
17 | CC(C)c1cc2c(cc1S(=O)(=O)O)[C@@]1(C)CCC[C@@](C)(C(=O)O)[C@@H]1CC2 | -0.445% (inactive)
18 | CC(C)CCCC(C)CCCC(C)CCCCC(C)CCCC(C)CCCC(C)C (stereo not drawn) | 17.5% (inactive)
19 | CCCCCCCC(=O)OCC(O)CO (stereo not drawn) | -8.07% (inactive)
20 | CCCNC(C)(C)COC(=O)c1ccccc1 | 9.96% (inactive)
21 | Cc1cccc(Nc2ccccc2C(=O)O)c1C | 15.2% (inactive)
22 | CN1CCCN=C1COC(=O)C(O)(c1ccccc1)C1CCCCC1 (stereo not drawn) | -4.74% (inactive)

Test system: 3D7
Assay: as above
Details: P. falciparum in erythrocytes, SYBR Green DNA, 72 h; series mostly up to 28.7 µM; activity, negative = inhibition: at the top concentration
Outline: as §1

Row | Compound | activity, negative = inhibition
23 | O=C(O)COC(=O)Cc1ccccc1Nc1c(Cl)cccc1Cl | 0.982% [at 12.8 µM] (inactive)
24 | Cc1cccc(C)c1NC(=O)CC12CCCN1CCC2 | -9.62% (inactive)
25 | COc1ccc2cc(CCC(C)=O)ccc2c1 | -5.78% [at 12.8 µM] (inactive)
26 | Cc1ccsc1C(=CCCN1CCC[C@@H](C(=O)O)C1)c1sccc1C | -0.488% (inactive)
27 | COC(=O)c1ccc(O)cc1 | 8.08% (inactive)
28 | COc1ccc(O)cc1 | -12% (inactive)
29 | c1ccc2[nH]ccc2c1 | -0.234% (inactive)
30 | CCN1CC(CCN2CCOCC2)C(c2ccccc2)(c2ccccc2)C1=O (stereo not drawn) | -8.86% (inactive)
31 | COc1ccc(NS(=O)(=O)c2ccc(N)cc2)nn1 | 12.6% [at 12.8 µM] (inactive)
32 | CCOC(=O)[C@H](CCc1ccccc1)N[C@@H](C)C(=O)N1CCC[C@H]1C(=O)O | 1.47% (inactive)
33 | CCN(CC)C(=O)c1cccc(C)c1 | 0.4% (inactive)
34 | FC(F)(F)C(Cl)Br (stereo not drawn) | 0.121% (inactive)
35 | CN(C(=O)c1c(O)c2ccccc2n(C)c1=O)c1ccccc1 | -2.57% (inactive)
36 | CC(=O)OCC(COC(C)=O)OC(C)=O | 1.12% (inactive)
37 | CC(CN(C)C)C(C)(O)Cc1ccc(Cl)cc1 (stereo not drawn) | 0.0544% (inactive)
38 | OC[C@@H](O)[C@@H](O)[C@H](O)[C@H](O)CO | 5.91% (inactive)
39 | O=C(CCBr)N1CCN(C(=O)CCBr)CC1 | 1.15% (inactive)
40 | CC(=O)Nc1ccc(C(=O)O)cc1 | 4.04% (inactive)
41 | C=CCNC(N)=S | 3.47% (inactive)
42 | O[C@@H]1CO[C@H]2[C@@H]1OC[C@@H]2O | -0.0617% (inactive)
43 | CC(C)c1cc2c(cc1S(=O)(=O)O)[C@@]1(C)CCC[C@@](C)(C(=O)O)[C@@H]1CC2 | 6.03% (inactive)
44 | Cc1onc(-c2ccccc2)c1-c1ccc(S(N)(=O)=O)cc1 | 1.56% (inactive)
45 | CC(C)CCCC(C)CCCC(C)CCCCC(C)CCCC(C)CCCC(C)C (stereo not drawn) | 3.73% (inactive)
46 | CCCCCCCC(=O)OCC(O)CO (stereo not drawn) | -4.61% (inactive)
47 | CCCNC(C)(C)COC(=O)c1ccccc1 | 5.81% (inactive)
48 | Cc1cccc(Nc2ccccc2C(=O)O)c1C | 3.68% (inactive)
49 | CN1CCCN=C1COC(=O)C(O)(c1ccccc1)C1CCCCC1 (stereo not drawn) | 1.71% (inactive)

Test system: 7G8
Assay: as above
Details: P. falciparum in erythrocytes, SYBR Green DNA, 72 h; series mostly up to 28.7 µM; activity, negative = inhibition: at the top concentration
Outline: as §1

Row | Compound | activity, negative = inhibition
50 | O=C(O)COC(=O)Cc1ccccc1Nc1c(Cl)cccc1Cl | 10.8% [at 12.8 µM] (inactive)
51 | Cc1cccc(C)c1NC(=O)CC12CCCN1CCC2 | -20.6% (inactive)
52 | COc1ccc2cc(CCC(C)=O)ccc2c1 | -19% [at 12.8 µM] (inactive)
53 | Cc1ccsc1C(=CCCN1CCC[C@@H](C(=O)O)C1)c1sccc1C | -1.76% (inactive)
54 | COC(=O)c1ccc(O)cc1 | -16.2% (inactive)
55 | COc1ccc(O)cc1 | -8.42% (inactive)
56 | c1ccc2[nH]ccc2c1 | -5.36% (inactive)
57 | COc1ccc(NS(=O)(=O)c2ccc(N)cc2)nn1 | -12.4% [at 12.8 µM] (inactive)
58 | CCOC(=O)[C@H](CCc1ccccc1)N[C@@H](C)C(=O)N1CCC[C@H]1C(=O)O | 13.4% (inactive)
59 | CCN(CC)C(=O)c1cccc(C)c1 | -3.6% (inactive)
60 | FC(F)(F)C(Cl)Br (stereo not drawn) | 17.4% (inactive)
61 | CC(=O)OCC(COC(C)=O)OC(C)=O | 6.7% (inactive)
62 | OC[C@@H](O)[C@@H](O)[C@H](O)[C@H](O)CO | 16.3% (inactive)
63 | O=C(CCBr)N1CCN(C(=O)CCBr)CC1 | 4.73% (inactive)
64 | CC(=O)Nc1ccc(C(=O)O)cc1 | 1.17% (inactive)
65 | C=CCNC(N)=S | 4.08% (inactive)
66 | O[C@@H]1CO[C@H]2[C@@H]1OC[C@@H]2O | -23.8% (inactive)
67 | CC(C)c1cc2c(cc1S(=O)(=O)O)[C@@]1(C)CCC[C@@](C)(C(=O)O)[C@@H]1CC2 | -17.6% (inactive)
68 | Cc1onc(-c2ccccc2)c1-c1ccc(S(N)(=O)=O)cc1 | -19.8% (inactive)
69 | CC(C)CCCC(C)CCCC(C)CCCCC(C)CCCC(C)CCCC(C)C (stereo not drawn) | -16.1% (inactive)
70 | CCCCCCCC(=O)OCC(O)CO (stereo not drawn) | 7.62% (inactive)
71 | CCCNC(C)(C)COC(=O)c1ccccc1 | -25.6% (inactive)
72 | Cc1cccc(Nc2ccccc2C(=O)O)c1C | -7.04% (inactive)
73 | CN1CCCN=C1COC(=O)C(O)(c1ccccc1)C1CCCCC1 (stereo not drawn) | -19.9% (inactive)
